Laboratory results from ChEMBL document CHEMBL3988442, “University of Dundee, Small-Polar-MMV Screening Library” (2021).
Out of some 48,000 compounds screened, about 13,000 (27%) showed an effect of 50% or more. The list shows a part of the results.

Tested on: Wolbachia pipientis
Experiment: Anti-Wolbachia Cell-Based Screen
Type: functional
Design: scale not given: in the data most compounds retested in dose-response had high values
Conditions: 5 µM

Compared with CC(=O)N[C@@H](CC(C)C)C(=O)N1CCC(n2cc(CC(C)C)nn2)CC1, CC(C)N1CCc2ncn(C(C)C)c2C1C(=O)N1CCN(C)CC1 (stereo not given) is lower in “Percent Effect” value: -6.729% for the first, -12.1% for the second.

Compared with O=S(=O)(Nc1ccccn1)c1cc(Cl)cc2c1OCC2, O=C(NCCN1CCc2ccccc2C1)c1scnc1Cl is higher in “Percent Effect” value: -2.666% for the first, 7.313% for the second.

First: COCc1ncn2c1CN(S(=O)(=O)c1cccs1)CCC2
Second: Cn1cnc2c1CCN(CC(=O)N(Cc1ccsc1)C1CC1)C2
The “Percent Effect” value of the first is higher: -6.89% for the first, -10.64% for the second.

Going from FC(F)(F)c1ccc(CNC[C@H]2COCc3nc4cccnc4n32)cc1 to O=C1COC[C@H]([C@H](O)c2ccc(NC(=O)c3ccco3)cc2)N1, the “Percent Effect” value falls from -6.835% to -8.877%.

Going from CCOCc1ccc(NCc2cnc(N3CCN(C)CC3)nc2)cc1 to CCOCc1nc2c(c(NC(CC)c3ccncc3)n1)CCNCC2 (stereo not given), the “Percent Effect” value falls from 18.94% to -23.76%.

Compared with O=S(=O)(NCCC(O)c1cccs1)c1ccccc1 (stereo not given), O=C(NCC1CCCN(C(=O)NCCc2ccccc2)C1)c1ccco1 (stereo not given) is lower in “Percent Effect” value: 2.573% for the first, -12.18% for the second.

Going from CSc1ccc(OC(C)C(=O)Nc2c(C)n[nH]c2C)cc1 (stereo not given) to CSc1ccc(C(O)CNS(=O)(=O)C2CC2)cc1 (stereo not given), the “Percent Effect” value rises from -3.157% to 2.179%.

Compared with O=C(Nc1ccc(-n2cncn2)nc1)N(CC1CCOC1)C1CC1 (stereo not given), CCOc1ccc(NC(=O)N2CCOC(C(N)=O)C2)cc1C (stereo not given) is higher in “Percent Effect” value: 3.822% for the first, 95.69% for the second.

First: Cc1cc(CNC(=O)NCCOc2ccc(F)c(F)c2)on1
Second: COCC1CN(C(=O)Nc2cc(Cl)ccc2F)CCO1 (stereo not given)
The “Percent Effect” value of the first is higher: -11.19% for the first, -13.77% for the second.

First: O=C(NCC1CCS(=O)(=O)C1)c1ccc(NC(=O)c2ccco2)cc1 (stereo not given)
Second: O=C(NCC1CC1)c1ccc(NC(=O)c2ccco2)cc1
The “Percent Effect” value of the first is lower: 100.2% for the first, 109.6% for the second.

First: O=C(NCC1CCS(=O)(=O)C1)c1ccc2cccc(Cl)c2n1 (stereo not given)
Second: Cc1cccc(C(=O)NCC2CCS(=O)(=O)C2)n1 (stereo not given)
The “Percent Effect” value of the first is lower: -11.54% for the first, 20.7% for the second.

Going from O=C(NCC1CCS(=O)(=O)C1)Nc1ccccn1 (stereo not given) to COc1ncccc1NC(=O)NCC1CCS(=O)(=O)C1 (stereo not given), the “Percent Effect” value falls from 11.69% to -8.215%.

First: Cc1cc(C(=O)NCC2CCS(=O)(=O)C2)ccc1NC(=O)c1ccco1 (stereo not given)
Second: O=C(NCC1CCS(=O)(=O)C1)c1ccco1 (stereo not given)
The “Percent Effect” value of the first is higher: 105.8% for the first, 88.86% for the second.

Compared with Cc1ccc(NC(=O)NCC2CCS(=O)(=O)C2)cc1Cl (stereo not given), COc1ccc(NC(=O)N2CCC(CSC)C2)cc1C (stereo not given) is lower in “Percent Effect” value: 41.82% for the first, -50.59% for the second.

Compared with Cc1occc1C(=O)Nc1ccc(C(=O)NC[C@H]2CCCN2)cc1, CCOc1ccc(NC(=O)N2CCOC(C(N)=O)C2)cc1Cl (stereo not given) is higher in “Percent Effect” value: -11.64% for the first, 142.8% for the second.

Compared with Cc1cnn(CCNCc2c(C)nn(-c3ccccc3)c2C)c1, COc1ccc(CNCCc2cccc(C(N)=O)c2)cc1C is lower in “Percent Effect” value: 2.27% for the first, -2.965% for the second.

Going from CCn1ccnc1CNCC1CCCN1c1cc(NC)ncn1 (stereo not given) to CCOc1ccc(NC(=O)NC2CCc3nc(C)nn3C2)cc1Cl (stereo not given), the “Percent Effect” value falls from -2.475% to -21%.

Going from CC1(c2ccccc2)CCCN(Cc2cncn2C2CC2)C1 (stereo not given) to Cc1cnc(C)c(N2CCC(Cc3ccccc3Cl)(C(=O)O)CC2)n1, the “Percent Effect” value rises from -17.5% to 2.277%.

First: CC(=O)N1CCN2C(=O)N(Cc3ccc(F)cc3)C[C@H]2C1
Second: CCCC(O)CN1CC(C)(C)CN(C(=O)c2ccc(Cl)cc2)CC1=O (stereo not given)
The “Percent Effect” value of the first is lower: -0.8027% for the first, 78.76% for the second.

Compared with Cc1ncsc1C(=O)NCC1SCCc2ccccc21 (stereo not given), Cc1ncsc1C(=O)N1CCC(O)(CN2CCc3ccccc3C2)C1 (stereo not given) is higher in “Percent Effect” value: 15.22% for the first, 69.3% for the second.

Going from Cc1ccsc1C(=O)N1CC(C(=O)N2CCOCC2)C2(CCOCC2)C1 (stereo not given) to Cc1ccsc1C(=O)N1CCC(O)(CN2CCc3ccccc3C2)C1 (stereo not given), the “Percent Effect” value rises from -2.409% to 107.5%.

First: Cc1ccsc1C(=O)N1Cc2ccccc2C2(CCN(C)CC2)C1
Second: CC(=O)N1CCCN(Cc2csc(C)n2)c2ccccc21
The “Percent Effect” value of the first is lower: 0.4591% for the first, 0.8232% for the second.

First: CN(C)C(=O)CN1C[C@H]2CCN(C(=O)c3ccccc3)CC[C@H]2S1(=O)=O
Second: CCCC(O)CN1CC(C)(C)CN(C(=O)c2ccccc2)CC1=O (stereo not given)
The “Percent Effect” value of the first is lower: -0.2408% for the first, 122.4% for the second.

First: CCOc1ccc(C#N)cc1NC(=O)N1CCOC(C(N)=O)C1 (stereo not given)
Second: COCCOc1ccc(NC(=O)N2CCOC(C(N)=O)C2)cc1F (stereo not given)
The “Percent Effect” value of the first is lower: 8.32% for the first, 100.1% for the second.

Going from COCC1CN(C(=O)Nc2ccc(Cl)cc2Cl)CCO1 (stereo not given) to COCC1CN(C(=O)Nc2cc(Br)ccc2F)CCO1 (stereo not given), the “Percent Effect” value rises from -1.722% to -0.1525%.

First: Cc1[nH]nc2ncc(C(=O)N3CCN(CC(O)C(C)(C)C)CC3)cc12 (stereo not given)
Second: CC1(C)CN(CC(O)C(C)(C)C)C(=O)CN(C(=O)c2ccccc2)C1 (stereo not given)
The “Percent Effect” value of the first is lower: -16.51% for the first, 117.8% for the second.

First: CC(C)CN1CC2(CCN(C(=O)C(O)c3ccccc3Cl)CC2)CC1=O (stereo not given)
Second: CN(C)C(=O)N1CCN(C(=O)c2ccc(Cl)cc2)CC2(CNC(=O)C2)C1 (stereo not given)
The “Percent Effect” value of the first is lower: -2.667% for the first, -1.625% for the second.

Compared with CCCN(CCO)C(=O)C1CCC(=O)N(CCc2ccc(Cl)cc2)C1 (stereo not given), CCCC(O)CN1CC(C)(C)CN(C(=O)c2ccc(SC)cc2)CC1=O (stereo not given) is higher in “Percent Effect” value: -1.106% for the first, 118.8% for the second.

Going from NC(=O)NCC(=O)N1C[C@H]2CC[C@@H]1CN(C1Cc3ccccc3C1)C2 to COc1nc2c(cc1C(=O)N1C[C@H](N)C[C@H]1C(=O)NC(C)C)CCC2, the “Percent Effect” value falls from -1.297% to -26.43%.

Going from CN(C)CCN1CC(C(=O)N2CCC(c3nccn3C)CC2)CC1=O (stereo not given) to CC1CCCCN1Cc1nc(C2CC2)no1 (stereo not given), the “Percent Effect” value rises from 2.201% to 23.82%.

First: CCc1nc(CCn2ccc3nc(OC)c(C#N)cc3c2=O)no1
Second: CCCc1noc(CN2CCOCC2C)n1 (stereo not given)
The “Percent Effect” value of the first is lower: 0.8236% for the first, 76.64% for the second.

Compared with CC(C)c1noc(CN2CCC3(CCCO3)CCC2=O)n1 (stereo not given), CC(C)c1noc(CN2CCOCC2C)n1 (stereo not given) is higher in “Percent Effect” value: -7.858% for the first, 107.7% for the second.

First: CC1COCCN1Cc1nc(C(C)(C)C)no1 (stereo not given)
Second: CC1COCCN1Cc1noc(C(C)(C)C)n1 (stereo not given)
The “Percent Effect” value of the first is higher: 110.8% for the first, 91.93% for the second.

Compared with CC(C)(C)c1noc(CN2CCCC(CNS(N)(=O)=O)C2)n1 (stereo not given), CC(C(=O)N1CCOCC1)S(=O)(=O)Cc1noc(C(C)(C)C)n1 (stereo not given) is lower in “Percent Effect” value: -0.7485% for the first, -4.281% for the second.

Compared with CC(C)c1noc(CS(=O)(=O)Cc2nc(C(C)C)no2)n1, CC(C)(C)c1nc(CN2CCC(N3CCCCC3)CC2)no1 is higher in “Percent Effect” value: -3.73% for the first, 3.179% for the second.
